According to the supplement of paper PMC11732987, “Enantioselective OTUD7B fragment discovery through chemoproteomics screening and high-throughput optimisation” (Communications Chemistry, 2025):

Experiments:
Assay in all cases: log2 ratio of Biotin-Ahx-Ub-VS probe labelling (fragment/DMSO); higher = less target engagement (more negative = stronger competition), active = hit call of the paper (q ≤ 0.05, log2 ratio ≤ -1)
Details in all cases: compound concentration: 200 uM; treatment time: 3 h
[1] = biological target: T1, ALG13 (UniProt Q9NP73)
T1 sequence (whole entry): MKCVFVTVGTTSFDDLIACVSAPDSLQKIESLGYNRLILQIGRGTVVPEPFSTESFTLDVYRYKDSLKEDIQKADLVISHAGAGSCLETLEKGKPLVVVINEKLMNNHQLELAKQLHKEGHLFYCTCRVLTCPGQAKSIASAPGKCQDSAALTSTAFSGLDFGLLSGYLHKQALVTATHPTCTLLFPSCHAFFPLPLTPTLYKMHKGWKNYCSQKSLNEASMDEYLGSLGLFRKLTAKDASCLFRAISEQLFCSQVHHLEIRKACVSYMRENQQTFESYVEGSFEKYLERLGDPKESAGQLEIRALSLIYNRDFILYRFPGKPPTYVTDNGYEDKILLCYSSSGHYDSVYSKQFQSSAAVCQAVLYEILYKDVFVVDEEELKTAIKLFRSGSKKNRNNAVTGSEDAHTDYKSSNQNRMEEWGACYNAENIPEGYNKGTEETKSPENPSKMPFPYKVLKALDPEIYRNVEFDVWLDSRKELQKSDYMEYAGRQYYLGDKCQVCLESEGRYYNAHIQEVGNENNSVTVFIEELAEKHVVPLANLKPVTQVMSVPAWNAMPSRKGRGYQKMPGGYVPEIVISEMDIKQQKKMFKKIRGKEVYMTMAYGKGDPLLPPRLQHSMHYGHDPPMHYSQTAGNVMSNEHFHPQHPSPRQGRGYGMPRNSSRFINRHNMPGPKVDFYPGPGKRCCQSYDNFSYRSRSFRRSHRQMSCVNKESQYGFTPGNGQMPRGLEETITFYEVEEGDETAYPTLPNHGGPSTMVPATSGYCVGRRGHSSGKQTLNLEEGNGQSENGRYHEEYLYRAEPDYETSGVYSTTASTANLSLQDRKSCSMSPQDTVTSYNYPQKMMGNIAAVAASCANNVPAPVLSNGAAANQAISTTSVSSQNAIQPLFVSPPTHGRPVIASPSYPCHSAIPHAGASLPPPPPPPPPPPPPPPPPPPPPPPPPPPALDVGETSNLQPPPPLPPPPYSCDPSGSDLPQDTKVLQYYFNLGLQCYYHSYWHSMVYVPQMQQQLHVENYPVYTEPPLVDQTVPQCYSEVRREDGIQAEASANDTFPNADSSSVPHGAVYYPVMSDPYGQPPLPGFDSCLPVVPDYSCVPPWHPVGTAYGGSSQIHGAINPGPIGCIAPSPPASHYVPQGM
Procedure, shortened: (§1)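 Triplicate samples of HEK293T lysate, 495 µg each, received fragment at 200 µM or vehicle for 3 h, followed by Biotin-Ahx-Ub-VS (0.5 µM final) for 1 h. After NeutrAvidin enrichment of labelled DUBs and LysC/trypsin digestion, peptides were run by diaPASEF LC-MS/MS. The values are average log2 fragment/vehicle ratios from global-median-normalised Spectronaut label-free quantities, tested by unpaired t-test on proteins having ≥2 unique peptides.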

[2] = biological target: ATXN3 (UniProt P54252)
Chain of ATXN3 (P54252 whole entry): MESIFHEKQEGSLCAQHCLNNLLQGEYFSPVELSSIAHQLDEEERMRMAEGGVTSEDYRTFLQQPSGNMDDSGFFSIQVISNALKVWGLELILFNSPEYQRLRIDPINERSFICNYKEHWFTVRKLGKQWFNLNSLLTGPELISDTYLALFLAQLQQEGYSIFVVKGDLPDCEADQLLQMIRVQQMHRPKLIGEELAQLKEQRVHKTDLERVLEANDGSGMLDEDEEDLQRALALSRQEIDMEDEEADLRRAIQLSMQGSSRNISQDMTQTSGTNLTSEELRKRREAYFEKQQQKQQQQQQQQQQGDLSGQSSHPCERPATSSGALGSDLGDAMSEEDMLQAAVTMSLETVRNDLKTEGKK
Procedure, shortened: as §1

[3] = biological target: T2, BAP1 (UniProt Q92560)
T2 sequence (whole entry): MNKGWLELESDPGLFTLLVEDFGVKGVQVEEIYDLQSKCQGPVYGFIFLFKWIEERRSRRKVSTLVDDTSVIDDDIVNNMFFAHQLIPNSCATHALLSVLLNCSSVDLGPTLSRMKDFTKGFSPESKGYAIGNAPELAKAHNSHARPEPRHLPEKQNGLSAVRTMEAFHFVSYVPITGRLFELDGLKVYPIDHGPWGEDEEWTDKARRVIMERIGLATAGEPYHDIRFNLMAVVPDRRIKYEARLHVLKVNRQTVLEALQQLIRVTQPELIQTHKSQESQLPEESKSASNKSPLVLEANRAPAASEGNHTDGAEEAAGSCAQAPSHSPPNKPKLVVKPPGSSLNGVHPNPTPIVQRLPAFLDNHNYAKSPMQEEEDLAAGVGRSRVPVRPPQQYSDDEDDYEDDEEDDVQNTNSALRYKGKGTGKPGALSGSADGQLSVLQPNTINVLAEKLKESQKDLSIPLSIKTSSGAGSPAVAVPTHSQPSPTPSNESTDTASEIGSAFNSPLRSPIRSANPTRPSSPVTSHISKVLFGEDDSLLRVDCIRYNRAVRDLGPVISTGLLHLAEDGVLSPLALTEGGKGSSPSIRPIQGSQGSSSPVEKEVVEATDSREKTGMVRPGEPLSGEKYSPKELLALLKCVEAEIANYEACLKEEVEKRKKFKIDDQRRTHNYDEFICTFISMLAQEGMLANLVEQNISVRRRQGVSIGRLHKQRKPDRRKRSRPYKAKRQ
Procedure, shortened: as §1

[4] = biological target: EIF3F (UniProt O00303)
Chain of EIF3F (O00303 whole entry): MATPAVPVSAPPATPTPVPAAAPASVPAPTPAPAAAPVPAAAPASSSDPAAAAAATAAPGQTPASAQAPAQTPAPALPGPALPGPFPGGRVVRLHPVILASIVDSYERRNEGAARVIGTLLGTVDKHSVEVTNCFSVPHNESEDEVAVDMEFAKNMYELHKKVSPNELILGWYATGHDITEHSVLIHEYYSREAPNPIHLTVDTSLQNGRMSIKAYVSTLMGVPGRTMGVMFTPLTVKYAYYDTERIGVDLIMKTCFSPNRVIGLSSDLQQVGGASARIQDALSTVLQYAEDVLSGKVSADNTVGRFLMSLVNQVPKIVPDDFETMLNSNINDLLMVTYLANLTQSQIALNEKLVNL
Procedure, shortened: as §1

[5] = biological target: EIF3H (UniProt O15372)
Chain of EIF3H (O15372 whole entry): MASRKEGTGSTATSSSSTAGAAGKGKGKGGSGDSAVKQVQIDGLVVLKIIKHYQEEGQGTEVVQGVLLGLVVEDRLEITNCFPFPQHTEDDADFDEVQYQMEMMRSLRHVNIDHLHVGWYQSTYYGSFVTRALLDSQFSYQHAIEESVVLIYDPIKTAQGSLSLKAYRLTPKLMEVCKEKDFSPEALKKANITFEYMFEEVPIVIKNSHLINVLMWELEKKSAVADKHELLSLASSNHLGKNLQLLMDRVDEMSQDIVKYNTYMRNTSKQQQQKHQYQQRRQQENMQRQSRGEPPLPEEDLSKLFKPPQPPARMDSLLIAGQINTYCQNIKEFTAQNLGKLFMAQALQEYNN
Procedure, shortened: as §1

[6] = biological target: T3, FAM105A (UniProt Q9NUU6)
T3 sequence (whole entry): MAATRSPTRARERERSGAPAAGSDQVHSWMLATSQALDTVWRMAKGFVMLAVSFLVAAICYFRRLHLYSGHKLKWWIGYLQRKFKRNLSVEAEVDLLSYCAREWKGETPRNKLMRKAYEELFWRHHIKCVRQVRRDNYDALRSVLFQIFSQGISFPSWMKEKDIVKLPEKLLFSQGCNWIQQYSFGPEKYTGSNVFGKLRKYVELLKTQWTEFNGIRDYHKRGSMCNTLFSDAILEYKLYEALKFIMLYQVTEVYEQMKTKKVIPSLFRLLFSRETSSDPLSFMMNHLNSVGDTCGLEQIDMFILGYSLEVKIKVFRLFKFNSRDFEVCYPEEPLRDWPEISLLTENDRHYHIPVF
Procedure, shortened: as §1

[7] = biological target: OTUB1 (UniProt Q96FW1)
Chain of OTUB1 (Q96FW1 whole entry): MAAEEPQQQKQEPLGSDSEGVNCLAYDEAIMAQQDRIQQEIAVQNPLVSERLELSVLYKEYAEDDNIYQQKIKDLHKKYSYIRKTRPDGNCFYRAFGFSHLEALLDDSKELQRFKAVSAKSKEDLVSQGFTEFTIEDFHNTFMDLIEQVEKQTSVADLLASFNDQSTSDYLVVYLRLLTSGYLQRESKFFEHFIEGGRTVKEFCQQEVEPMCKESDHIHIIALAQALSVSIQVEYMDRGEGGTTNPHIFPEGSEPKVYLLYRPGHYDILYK
Procedure, shortened: as §1

[8] = biological target: T4, OTUD4 (UniProt Q01804)
T4 sequence (whole entry): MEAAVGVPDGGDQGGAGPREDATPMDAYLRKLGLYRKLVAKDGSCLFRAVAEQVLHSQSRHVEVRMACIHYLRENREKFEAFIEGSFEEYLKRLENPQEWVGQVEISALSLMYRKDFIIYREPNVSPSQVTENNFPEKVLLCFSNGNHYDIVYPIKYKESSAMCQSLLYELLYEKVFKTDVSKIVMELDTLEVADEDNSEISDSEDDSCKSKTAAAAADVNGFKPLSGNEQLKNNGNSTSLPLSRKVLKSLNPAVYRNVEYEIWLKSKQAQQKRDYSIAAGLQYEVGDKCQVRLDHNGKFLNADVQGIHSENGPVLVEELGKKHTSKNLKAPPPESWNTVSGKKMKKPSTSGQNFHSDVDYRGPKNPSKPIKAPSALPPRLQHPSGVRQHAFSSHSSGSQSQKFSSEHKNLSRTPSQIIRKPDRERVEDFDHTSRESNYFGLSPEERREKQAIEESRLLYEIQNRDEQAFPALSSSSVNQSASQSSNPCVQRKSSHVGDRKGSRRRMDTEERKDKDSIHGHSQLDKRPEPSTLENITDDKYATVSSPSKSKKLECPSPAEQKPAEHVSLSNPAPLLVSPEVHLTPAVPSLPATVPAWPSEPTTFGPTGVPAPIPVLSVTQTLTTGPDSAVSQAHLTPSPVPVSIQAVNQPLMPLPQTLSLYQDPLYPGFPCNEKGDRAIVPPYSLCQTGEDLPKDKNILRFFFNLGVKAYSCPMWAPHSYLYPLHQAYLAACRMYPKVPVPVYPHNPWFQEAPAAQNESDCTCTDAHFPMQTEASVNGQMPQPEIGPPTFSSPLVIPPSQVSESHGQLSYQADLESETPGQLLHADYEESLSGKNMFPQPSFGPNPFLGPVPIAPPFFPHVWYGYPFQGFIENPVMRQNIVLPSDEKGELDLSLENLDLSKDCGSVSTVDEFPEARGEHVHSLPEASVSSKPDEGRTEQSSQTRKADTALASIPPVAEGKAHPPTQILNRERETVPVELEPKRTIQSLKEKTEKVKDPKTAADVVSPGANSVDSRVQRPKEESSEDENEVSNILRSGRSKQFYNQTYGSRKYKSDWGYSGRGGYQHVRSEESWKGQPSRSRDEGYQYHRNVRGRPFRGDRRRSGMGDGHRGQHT
Procedure, shortened: as §1

[9] = biological target: T5, OTUD5 (UniProt Q96G74)
T5 sequence (whole entry): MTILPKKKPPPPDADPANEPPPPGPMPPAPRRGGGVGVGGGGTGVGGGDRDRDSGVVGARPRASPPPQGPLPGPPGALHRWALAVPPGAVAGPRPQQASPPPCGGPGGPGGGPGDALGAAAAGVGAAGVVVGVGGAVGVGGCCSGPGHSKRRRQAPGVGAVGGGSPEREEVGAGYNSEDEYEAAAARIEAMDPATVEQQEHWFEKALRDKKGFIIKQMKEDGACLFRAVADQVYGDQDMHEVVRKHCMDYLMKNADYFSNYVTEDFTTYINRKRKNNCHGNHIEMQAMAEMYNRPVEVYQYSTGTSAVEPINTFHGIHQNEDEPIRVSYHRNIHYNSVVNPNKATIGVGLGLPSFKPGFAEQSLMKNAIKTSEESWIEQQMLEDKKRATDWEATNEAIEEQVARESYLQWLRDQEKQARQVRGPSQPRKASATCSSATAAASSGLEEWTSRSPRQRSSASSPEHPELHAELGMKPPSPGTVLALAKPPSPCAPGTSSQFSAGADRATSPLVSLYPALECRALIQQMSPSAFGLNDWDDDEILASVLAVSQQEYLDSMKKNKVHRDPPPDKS
Procedure, shortened: as §1

Measured: log2 ratio of Biotin-Ahx-Ub-VS probe labelling

CCC1c2ccsc2CCN1C(=O)CCl (centres undefined)
inactive: [1] 0.127 | [2] -0.424 | [3] -0.48 | [4] -0.262 | [5] 0.089 | [6] 0.09 | [7] 0.0848 | [8] -0.658
active: [9] -1.15
